PubChem BioAssay (EPA / NIEHS)
Records with an inconclusive call do not appear. Active and inactive are the calls of the source. The calls were made as follows: active = hit-call score of the fitted dose curve at least 0.9, where 1 is the maximum; inconclusive = response in the unintended direction; inactive = score below 0.9.

tested on: not listed separately; test: ATG_XTT_Cytotoxicity: Cytotoxicity Assessment in the Attagene TRANS-FACTORIAL HepG2 Assay (AID 2283584)
Method in brief: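 Transfect HepG2 with GAL4-UAS reporter units, dose compound, incubate 24 h, then measure viable cell number by XTT. Fit concentration response against DMSO baseline.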

Compound	outcome
CCCCCC(=O)OCC	inactive
CC(=O)c1ccccc1O	inactive
CCC[Si](OC)(OC)OC	inactive
C=CC(=O)OCC(C)OCC(C)OCC(C)OC(=O)C=C (stereo not drawn)	inactive
Clc1cc(Cl)c(Cl)c(Cl)c1Cl	inactive
CCCCCCCCCCCC(C)=O	inactive
C=Cc1ccc(OC(C)=O)cc1	inactive
CC=C(C)C=CC=C(C)C	inactive
NNS(=O)(=O)c1ccc(Oc2ccc(S(=O)(=O)NN)cc2)cc1	inactive

tested on: not listed separately; test: TOX21_p53_BLA_p2_viability: Viability Assessment in the Tox21 HCT-116 p53 Agonism Beta-lactamase Assay, Phase 2 (AID 2283591);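 also: compound exposure lasted 16 h at 37 °C; actives lower the ATP signal meaning cytotoxicity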
Method in brief: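 HCT116 p53-bla cells, 4000/well, dosed after 5 h plating (217-fold dilution of DMSO stocks) and incubated 16 h at 37C. Viability taken as cellular ATP by CellTiter-Glo luminescence after 30 min RT; signal loss marks cytotoxicity.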

Compound	outcome
C=C[C@@]1(C)CC(=O)[C@]2(O)[C@@]3(C)[C@@H](O)CCC(C)(C)[C@@H]3[C@H](O)[C@H](OC(C)=O)[C@@]2(C)O1	inactive
O=c1c(O)c(-c2ccc(O)cc2O)oc2cc(O)cc(O)c12	inactive
Cc1cccc(C(C)(C)C)c1O	inactive
CC12CCC(CC1)C(C)(C)O2	inactive
CC(=O)C(C)C	inactive
C=C(C)C(=O)OCCOC(=O)C(=C)C	inactive
CC(C)c1cc(C(C)C)cc(C(C)C)c1	inactive
CCc1cccc(C)c1N	inactive
O=C(O)C1CCC(C(=O)O)CC1 (stereo not drawn)	inactive
CC(=O)c1ccc(S(=O)(=O)NC(=O)NC2CCCCC2)cc1	inactive
CC(C)COC(=O)CC(C(=O)OCC(C)C)S(=O)(=O)O (stereo not drawn)	inactive
CCCCCCCC(=O)OCC(COC(=O)CCCCCCC)OC(=O)CCCCCCC	inactive
CCOC(=O)c1ccccc1C	inactive
CCCCNC(=S)NCCCC	inactive
Cc1ccccc1CCO	inactive
OCCCc1ccccc1	inactive
O=S(=O)(O)c1ccc(N=Nc2c(O)ccc3ccccc23)cc1	inactive
CC1=CCC2CC1C2(C)C (stereo not drawn)	inactive
CC(C)=CCl	inactive
O=C(OCc1ccccc1)c1ccc(O)cc1	inactive
CCCCCCOC(=O)CCCCC(=O)OCCCCCC	inactive
CCCC1CCCC(=O)O1 (stereo not drawn)	inactive
C=C[Si](OCCOC)(OCCOC)OCCOC	inactive

target: Cellular tumor antigen p53 (Homo sapiens) (UniProt P04637); test: TOX21_p53_BLA_p2_ratio: Tox21 HCT-116 p53 Agonism Beta-lactamase Assay, Ratio, Phase 2 (AID 2283592)
Method in brief: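 An inducible beta-lactamase reporter in HCT116 cells signals p53 pathway activation. After 16 h chemical exposure at 37C, cells load CCF4-AM substrate for 2 h at room temperature; activity is the cleaved/uncleaved emission ratio relative to DMSO.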

Cellular tumor antigen p53 (Homo sapiens), sequence (P04637 whole entry, looked up): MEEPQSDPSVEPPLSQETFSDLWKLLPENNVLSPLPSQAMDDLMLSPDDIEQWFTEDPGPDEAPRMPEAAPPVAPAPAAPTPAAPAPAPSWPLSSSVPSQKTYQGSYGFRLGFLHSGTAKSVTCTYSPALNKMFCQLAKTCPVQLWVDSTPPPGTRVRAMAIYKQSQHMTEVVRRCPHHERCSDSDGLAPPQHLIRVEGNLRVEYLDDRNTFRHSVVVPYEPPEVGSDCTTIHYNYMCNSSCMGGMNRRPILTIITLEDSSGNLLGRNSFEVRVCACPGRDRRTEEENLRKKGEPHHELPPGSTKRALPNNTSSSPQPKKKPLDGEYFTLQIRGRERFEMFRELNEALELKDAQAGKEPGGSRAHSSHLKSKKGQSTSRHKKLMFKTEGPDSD

Compound	outcome
C=C[C@@]1(C)CC(=O)[C@]2(O)[C@@]3(C)[C@@H](O)CCC(C)(C)[C@@H]3[C@H](O)[C@H](OC(C)=O)[C@@]2(C)O1	inactive
C[Si]1(C)O[Si](C)(C)O[Si](C)(C)O[Si](C)(C)O[Si](C)(C)O1	inactive
Cc1cccc(C(C)(C)C)c1O	inactive
CC12CCC(CC1)C(C)(C)O2	inactive
C=C(C)C(=O)OCCOC(=O)C(=C)C	inactive
CC(=O)c1ccccc1O	inactive
CCc1cccc(C)c1N	inactive
O=C(O)CCCC(=O)O	inactive
COC(=O)CC(C)CCC=C(C)C (stereo not drawn)	inactive
C=CC(=O)OCC(C)OCC(C)OCC(C)OC(=O)C=C (stereo not drawn)	inactive
O=C(O)C1CCC(C(=O)O)CC1 (stereo not drawn)	inactive
CC(=O)c1ccc(S(=O)(=O)NC(=O)NC2CCCCC2)cc1	inactive
C=CC(=O)OCCCCCCCC(C)C	inactive
Clc1cc(Cl)c(Cl)c(Cl)c1Cl	inactive
CC(C)COC(=O)CC(C(=O)OCC(C)C)S(=O)(=O)O (stereo not drawn)	inactive
CCCCCCCC(=O)OCC(COC(=O)CCCCCCC)OC(=O)CCCCCCC	inactive
CCOC(=O)c1ccccc1C	inactive
CCCCNC(=S)NCCCC	inactive
OCCCc1ccccc1	inactive
O=S(=O)(O)c1ccc(N=Nc2c(O)ccc3ccccc23)cc1	inactive
C=Cc1ccc(OC(C)=O)cc1	inactive
O=C(OCc1ccccc1)c1ccc(O)cc1	inactive
CCCCCCOC(=O)CCCCC(=O)OCCCCCC	inactive
CCC(C)C(=O)OCCc1ccccc1 (stereo not drawn)	inactive
C=CC(=O)OCCCCCCCCCC	inactive
CC1=CC(C)C(C=O)CC1 (stereo not drawn)	inactive

tested on: not listed separately; test: TOX21_p53_BLA_p3_viability: Viability Assessment in the Tox21 HCT-116 p53 Agonism Beta-lactamase Assay, Phase 3 (AID 2283593);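 also: cells exposed to compound for 16 h before reading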
Method in brief: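 HCT116 cells, 4000/well, dosed 5 h after plating by pin transfer (217-fold dilution from DMSO stock) and incubated 16 h at 37C, 5% CO2. Viability read as ATP luminescence with CellTiter-Glo after 30 min at room temperature.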

Compound	outcome
C=C[C@@]1(C)CC(=O)[C@]2(O)[C@@]3(C)[C@@H](O)CCC(C)(C)[C@@H]3[C@H](O)[C@H](OC(C)=O)[C@@]2(C)O1	inactive
O=c1c(O)c(-c2ccc(O)cc2O)oc2cc(O)cc(O)c12	inactive
CCCCCC(=O)OCC	inactive
C=C(C)C(=O)OCCOC(=O)C(=C)C	inactive
CC(=O)c1ccccc1O	inactive
O=C(O)CCCC(=O)O	inactive
CCC[Si](OC)(OC)OC	inactive
C=CC(=O)OCC(C)OCC(C)OCC(C)OC(=O)C=C (stereo not drawn)	inactive
O=C(O)C1CCC(C(=O)O)CC1 (stereo not drawn)	inactive
CC(=O)c1ccc(S(=O)(=O)NC(=O)NC2CCCCC2)cc1	inactive
Clc1cc(Cl)c(Cl)c(Cl)c1Cl	inactive
CC(C)COC(=O)CC(C(=O)OCC(C)C)S(=O)(=O)O (stereo not drawn)	inactive
CCCCCCCC(=O)OCC(COC(=O)CCCCCCC)OC(=O)CCCCCCC	inactive
CCOC(=O)c1ccccc1C	inactive
CCCCCCCCCCCC(C)=O	inactive
COC(=O)c1ccccc1C	inactive
Cc1ccccc1CCO	inactive
OCCCc1ccccc1	inactive
O=S(=O)(O)c1ccc(N=Nc2c(O)ccc3ccccc23)cc1	inactive
CC1=CCC2CC1C2(C)C (stereo not drawn)	inactive
C=Cc1ccc(OC(C)=O)cc1	inactive
CC(C)=CCl	inactive
CCCCCCOC(=O)CCCCC(=O)OCCCCCC	inactive
CC=C(C)C=CC=C(C)C	inactive
NNS(=O)(=O)c1ccc(Oc2ccc(S(=O)(=O)NN)cc2)cc1	inactive
